# Measurements taken from the supplement of paper PMC6555819.
# System: RARb:RXRa (NR concentration 270 nM, RXRa partner concentration 90 nM)
# Assay: PBM binding z-score (relative to random genomic background probes); higher = stronger binding; sequences stand for … in GC…GCGATTGACAGCGTAGAATGAAGG
# Outline: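 Each nuclear receptor dimer, without ligand, was incubated for 1 h on custom Agilent 4×180K protein-binding microarrays. Binding was detected with antibodies against each partner (one per run), and scanned fluorescence was regression-normalized. The binding z-scores are referenced to random human genomic background probes.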
row,Sequence,PBM binding z-score
1,CAAACTAGCTCAAAGGTCAAAGTCGAGCCAACCA,4.76
2,GGAACGAGGGCAAGTCGATAGCAGAGTTTGATGG,2.41
3,CAGCGTAGGTCAGGGCCAGTATAGGAGGAACGTT,3.43
4,TATTGTAGATCAACAGGAGGTTAAGAAAGATCGA,0.665
5,CAGCCTAGGTCAGGGCCAATATAGGAGGAACGTT,3.5
6,CTCGAAAAGTCGTGCTCAGGTGAGTATACCAAAC,0.264
7,GCGATTGGGGCAAAGCAGGTTACCATAAGGTTGG,0.946
8,TCGTGTAGATCAACAGGAGGTTAAGAAAGATCGA,0.441
9,CCTATTAGTTTACCATAAGGGCAACCGAAGCTCG,1.6
10,GCTAGTCGGTCAGTAAAAGGTCACACACCGGTCG,4.65
11,TCTATTAGTTGAACGGCAACCGACGAGTCCGTTT,0.424
12,ATCTCTAAGTAACAAGTTCAGTGAAAGAGAGGAC,1.57
13,GCTAGTTGGTCAGTAAAAGGTCCCACACCGGTCG,0.845
14,TCATATAGGTAAACGGTGAAAGTCGGTGTGGTAA,0.522
15,ACTAGTTGGTCAGCTGAGGTCACATACAATTCGG,3.4
16,CGTCCAAGGTCATAGGAGGTCAGTGAGGACAGAT,5.29
17,TCATATAGGTAAATGCTAGGTGAAAGTGCGATCT,0.649
18,TCCAGTAGGTTAGGGGCATTCAGAATGGCGTCGA,1.22
19,CTCGAAAGGTCGTGCTCAGGTGAGTAGACCAAAC,3.91
20,CCTAGTAGGTCAGGAGGTCACACACCGGATATGA,4.72

row,Sequence,PBM binding z-score
1,CAAACTAGGTCACGAAAGTTCAAAGTCGAATGAC,5.27
2,TCTTGTAGATCAAGGGTTAAGAAAGCCGAAGCCT,0.694
3,TTACCAAGATGAGCTGAGGTCGTTGATCCAACTC,0.279
4,CCTTACGGGTCAAGGTTATAGCGCGGGTGGTACG,4.29
5,TAGTCTAGGTCATGGGCCAGTATACCACGCGAAC,3.95
6,ATCTCTAGGTAAAAGTTCAGTCAATCCCGAGGAT,2.64
7,AGTCAAAGTTCACTAGGGAACGTAAGATTCAGCT,4.57
8,CGTCCAAGGTCATAGAAGGTCAGTGAAGACAGAT,5.41
9,CCAGACAGGTGACAGGTAACTCAGTCTGGTACGC,0.724
10,CTCGAAAGGTCGTGCTCACGTGAGTATACCAAAC,3.92
11,TTACCAAGGTGAGCAGAGGTCGTTGATCCAACTC,1.99
12,ATGTCTAGGTAAAGTTCAGTGAAAGATCGATAGA,2.84
13,CCGACTGGGGCACAAAGGTTACCATACCATCCGG,2.31
14,TATACAGGGTCAAAGGCCAGCGTACGAATGTCGA,4.46
15,CCTACTGGGCAATTCAGAGGTCATTGATCATATG,2.82
16,ACTATTAGTTGACTTGGGGCAACCGATACGACGC,0.789
17,CCGACTTGGGCAGAAAGGTTACCATACCATCCGG,1.12
18,GCTAGCACGCCATTTGGGTCACTCAATGACGGGC,0.997
19,TCGAGTAGGTTAGGGGCATTCAAAATGGCGTCGA,1.24
20,CCTCGGAGGACAGAAGGTCAGAGCCGTCCGCTTT,3.24
